Several values for one entry are separate records, joined by “and”; a condition that tells them apart may be missing. Equal values may be shown once. The panel holds about 83,000 compounds, 20% with a hit somewhere; the sample as a whole holds those more often.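 A percent growth of 40 corresponds to 60% growth inhibition; 0 means no net growth; -100 means all cells died. Active threshold: below 10.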 Unmarked numbers belong to inactive results. Activity calls are given as the source filed them.
Tests used:
Assay in all cases: NCI-60 one-dose screen, 48 h (100 = growth as untreated, 0 = no growth, -100 = all killed)
Conditions in all cases: 10 µM unless noted
HCT-15 colon = tested on: HCT-15 colon
HT29 colon = tested on: HT29 colon
SNB-75 CNS = tested on: SNB-75 CNS
SNB-19 CNS = tested on: SNB-19 CNS
U251 CNS = tested on: U251 CNS
PC-3 prostate = tested on: PC-3 prostate
SK-MEL-5 melanoma = tested on: SK-MEL-5 melanoma
UACC-62 melanoma = tested on: UACC-62 melanoma
LOX IMVI melanoma = tested on: LOX IMVI melanoma
SK-MEL-28 melanoma = tested on: SK-MEL-28 melanoma

SMILES	growth (HCT-15 colon)	growth (HT29 colon)	growth (SNB-75 CNS)	growth (SNB-19 CNS)	growth (U251 CNS) [%]	growth (PC-3 prostate)	growth (SK-MEL-5 melanoma)	growth (UACC-62 melanoma)	growth (LOX IMVI melanoma)	growth (SK-MEL-28 melanoma)
Cc1cccc(Cl)c1N	109%	109%	100%	108%	108	95.5%	110%	103%	98.6%	106%
Cn1c(-c2ccccc2)cc(=O)cc1-c1ccccc1	22.7%	24.7%	119%	89%	82.7	67.1%	95.3%	81.5%	73.2%	118%
NCCSSC/C=C\CSSCCN	102%	106%	91.6%	105%	92.1	78.3%	97.2%	105%	97.5%	115%
CC(C)(C)OC(=O)CC1(O)CCCCC1	105%	111%	90.8%	106%	104	96.8%	95.7%	103%	102%	105%
OCc1ccccc1F	15%	31.3%	126%	103%	80.5	71.9%	95.7%	84%	75.8%	103%
CC1=CC(=O)C=CC1=Nc1ccc(N(C)C)cc1	96.8% and 32.4%	105% and 45.1%	123% and 76.4%	97.1% and 73.4%	21.2	56% and 12.1%	89.4% and 17.6%	88.1% and 18.2%	83.4%	96.8% and 74.7%
CCNC1=CC(=O)c2ncccc2C1=O	10.8%	8.49% (active)	-91% (active)	19.6%	30.7	44.7%	-98.3% (active)	-95.3% (active)	-35.3% (active)	-37% (active)
CCN(CC)C(CC(=O)c1ccccc1)C(=O)c1ccccc1 (stereo not given)	64.6%	95.1%	114%	98.4%	93.7	101%	94.5%	99.7%	88.6%	118%
O=C(c1ccccc1)C1(Br)CCCCC1	99.1%	120%	95.2%	92%	95.6	99.2%	95.7%	90.5%	86.7%	101%
COc1ccc(CCl)c(C)c1OC	106%	102%	104%	107%	97.6	94.2%	90.8%	99.5%	94.3%	109%
CCOc1ccc(/C=C\C(=O)O)cc1	105%	105%	104%	106%	103	102%	108%	109%	105%	107%
COc1cc2c(cc1O)C(=O)CCCC2	95.3%	97.2%	89.3%	101%	96.8	87.6%	102%	106%	90.8%	111%

From PubChem BioAssay (NCI)
